Test results published in PubChem BioAssay AID485317 (Broad Institute, 2010).
The whole screen tested about 290,000 compounds, of which about 11,000 (3.8%) were called active. The full list was thinned out, with actives kept by preference. Values without a mark were called inactive.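 The calls were made as follows: active = mean replicate inhibition above about 79%, with every replicate also reaching it (limit read from the data); inconclusive = only one of the two criteria met; inactive = mean below limit and not every replicate reaching it.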

What follows are compounds tested against FAD-linked sulfhydryl oxidase ALR (Homo sapiens) (UniProt P55789) (assay: inhibitors of human ALR sulfhydryl oxidase, primary screen, biochemical, H2O2 detection, HRP-luminol luminescence, single point (AID 485317)). Conditions: purified ALR, DTT oxidation, hits give high values, concentration not given here.
FAD-linked sulfhydryl oxidase ALR (Homo sapiens), sequence (P55789 whole entry, looked up): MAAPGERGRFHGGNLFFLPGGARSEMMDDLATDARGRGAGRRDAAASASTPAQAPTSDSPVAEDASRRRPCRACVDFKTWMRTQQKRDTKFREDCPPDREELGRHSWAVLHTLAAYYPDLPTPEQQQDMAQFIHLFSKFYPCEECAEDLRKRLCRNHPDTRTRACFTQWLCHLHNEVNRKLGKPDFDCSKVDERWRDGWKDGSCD

Structure (SMILES) | inhibition
CCOc1ccc(S(=O)(=O)Nc2cccc(C(=O)NCC3(N4CCCCC4)CCCCC3)c2)cc1 | -4.42%
CC1(C)O[C@H]2CC(=O)OCC23[C@H]2CC[C@@]4(C)[C@H](c5ccoc5)OC(=O)[C@H]5O[C@]54[C@]2(C)C(=O)C[C@@H]13 (stereo partly drawn) | -10.7%
Cn1c(N)c(C(=O)COC(=O)c2cccc(S(=O)(=O)N3CCOCC3)c2)c(=O)n(C)c1=O | -2.97%
Cc1ccc(-c2csc(NC(=O)C3=COCCO3)n2)cc1C | 83.7% (active)
CC(C)(C)OC(=O)NCCCCCNC(=O)c1[nH]cnc1C(=O)Nc1nccs1 | -6.55%
CCOc1ccc(/C=N/NC(=O)C(C)Sc2ccccn2)cc1OCC (stereo not drawn) | -8.94%
CCN(CC)c1ccc(NC(=O)C2CCC(CNc3c(N4CCCC4)c(=O)c3=O)CC2)c(C)c1 (stereo not drawn) | 99.4% (active)
Cc1cc(NC(=O)OC(C)C)ccc1-c1ccc(NC(=O)OC(C)C)cc1C | 91.5% (active)
CCN(CC(=O)Nc1c(F)cccc1F)C(=O)c1ccc(Sc2nncn2C)c([N+](=O)[O-])c1 | -9.3%
N#Cc1ccc(C2=CC(=O)C[C@H](c3ccc(Cl)cc3)C2)cc1 | -5.77%
COc1ccc(C(=O)N/N=C2\CCS(=O)(=O)c3ccc(F)cc32)cc1OC | -0.529%
CS(=O)(=O)c1ccc(C(=O)OCC(=O)NNC(=O)COc2ccc(Cl)cc2)cc1 | -1.94%
Cc1ccc(CN2CC(C(=O)NNC(=O)Cn3ccc(C(F)(F)F)n3)CC2=O)cc1 (stereo not drawn) | -1.18%
CC(NCC(=O)Nc1ccccc1C(=O)NC1CC1)c1ccccc1Cl (stereo not drawn) | -6.65%
Cc1ccc(NC(=O)C(C)Sc2nnc(C3CC3)n2C2CC2)cc1S(=O)(=O)N1CCOCC1 (stereo not drawn) | 96.1% (active)
Oc1c(C=Nc2cccc3nsnc23)ccc2ccccc12 | 25.2%
O=C1CSC(c2cccc(F)c2)N1c1ccc(O)cc1 (stereo not drawn) | -57.5%
COc1ccc(S(=O)(=O)/N=C2\C=C(NS(=O)(=O)c3ccccc3)C(=O)c3ccccc32)cc1 | 87.5% (active)
C=CCN(CC=C)CCOc1ccccc1[N+](=O)[O-] | -15.8%
Cc1ccc(CNC(=O)c2ccc3c(c2)S(=O)(=O)c2ccccc2C3=O)cc1 | -10.2%
CN(C)S(=O)(=O)c1ccc(C(=O)NCC2(N3CCOCC3)CCCCC2)cc1 | -19.4%
COc1ccccc1N1CCN(C(=O)c2cc3c(-c4ccc(Cl)cc4)nn(C)c3s2)CC1 | -109%

Structure (SMILES) | inhibition
Cc1nc2ncnn2c(C)c1CCC(=O)N1CCN(C(=O)c2ccco2)CC1 | 0.394%
O=C(COc1ccc2c3c(c(=O)oc2c1)CCCC3)NCC(O)c1ccccc1 (stereo not drawn) | -0.0443%
COc1ccc(C2CC(c3cccs3)=NN2c2ccccc2)cc1 (stereo not drawn) | 97.6% (active)
CC(=O)Nc1ccc(S(=O)(=O)Nc2ccc(N3CCCCC3)cc2)cc1 | 99.4% (active)
CC1(C)O[C@@H]2[C@H](O1)[C@@H](COS(=O)(=O)O)O[C@H]2n1ccc(=O)[nH]c1=O | -0.754%
O=C(COC(=O)/C=C/c1ccc(Br)o1)Nc1cccc(S(=O)(=O)N2CCOCC2)c1 | -1.78%
Cc1cc(C)n2nc(C(=O)OCC(=O)N(C)CC(=O)Nc3ccc(F)cc3)nc2n1 | 2.76%
Cc1nc2ccccn2c(=O)c1NC(=O)c1cccs1 | -1.56%
CCCN(CC(=O)NC(=O)NC1CCCCC1)CC(=O)Nc1cc(Cl)ccc1Cl | -2.78%
COc1ccc2[nH]c3ccc(OC)cc3c2c1 | 97.3% (active)
O=C(COc1cccnc1[N+](=O)[O-])Nc1ccc(Cl)cc1F | -1.28%
O=C(Cn1nc(Cc2cccnc2)c2ccccc2c1=O)NCC1COc2ccccc2O1 (stereo not drawn) | -6%
CC(C)(C)OC(=O)C[C@@H]1C/C=C\C[C@@H](CC(=O)N[C@@H](CO)Cc2ccccc2)C(=O)N2CCC[C@H]2COC1=O | -8.71%
COc1cccc(C(=O)Nc2ccc(N3CCN(C(=O)c4ccco4)CC3)cc2)c1 | -0.228%
O=C(Nc1ccc2c(c1)OCO2)C1CC1(Cl)Cl (stereo not drawn) | -6.35%
CCCCN(C(=O)CSCC(=O)Nc1ccc(OC)cc1)c1c(N)n(CCC)c(=O)[nH]c1=O | 2.82%
CCN(CC(=O)NCc1ccc(Cl)cc1)C(=O)c1c(C)noc1C | -1.1%
O=S(=O)(c1cccc(-c2nnc3n2CCCCC3)c1)N1CCOCC1 | -3.91%
Cc1cccc(NS(=O)(=O)c2ccc(C)c(C(=O)NCC(c3ccccc3)N(C)C)c2)c1 (stereo not drawn) | -16.5%
COc1ccc(OCC(=O)Nc2cc(C)c(Cl)cc2OC)c([N+](=O)[O-])c1 | -2.93%
COc1cc(OC)cc(-c2sc3ccc(OC)cc3c2-c2ccc3cc[nH]c3c2)c1 | 0.621%
COc1ccccc1C(=O)COC(=O)COc1ccc(C#N)cc1 | 10.4%

Structure (SMILES) | inhibition
Cc1ccc(N2CCN(c3ccc(C)cc3)C2c2ccccn2)cc1 | 86.9% (active)
CCc1nnc(NC(=O)c2cc(S(=O)(=O)N3CCCCC3)ccc2C)s1 | -5.04%
C/C=C/c1ccc(OCC(=O)NNC(=O)CN(C)S(=O)(=O)c2ccc(C)cc2)c(OC)c1 | -17.6%
Nc1nnc(SCC(=O)NCC(=O)Nc2ccc(F)c(F)c2F)s1 | 1.09%
Cc1ccccc1-c1cc(C(=O)NCc2cccs2)n(CC2CC(c3cccnc3)=NO2)n1 (stereo not drawn) | 8.05%
CSc1nsc(NC(=O)Nc2ccccc2)n1 | 4.37%
CCOc1cc(/C=C2\SC(N3CCCCC3)=NC2=O)ccc1O | 85.2% (active)
Cc1cccc(C(=O)NCCCN2CCCC2=O)c1 | -1.37%
O=C(CSc1nccn1-c1cccc(F)c1)NC1CCCC1 | -4.77%
CN(C)c1ccc(NC(=O)CSc2n[nH]c(-c3ccco3)n2)cc1 | 98.9% (active)
O=C(Nc1ccc(N2CCOCC2)cc1)c1cccc(S(=O)(=O)N2CCOCC2)c1 | 13.1%
O=C1c2ccccc2NC(c2ccc(-c3cccc(Cl)c3)o2)N1O (stereo not drawn) | 95.9% (active)
O=C(Nc1ccc2c(c1)OCCO2)C1CCCN(c2ncccn2)C1 (stereo not drawn) | -3.09%
COc1ccc(Cl)cc1C(=O)OCC(=O)NCc1cccs1 | -0.428%
CCOC(=O)c1sc(N)c(C#N)c1COC(=O)C1=COCCO1 | -1.4%
Oc1ccc2nc(Cc3ccccc3)[nH]c2c1 | 98.6% (active)
Cn1c2ccccc2c(=O)c2c(=O)n(Cc3ccco3)c(COc3ccccc3)nc21 | 96.8% (active)
O=C(NCc1ccc2c(c1)OCO2)c1cc([N+](=O)[O-])ccc1N1CCOCC1 | -3.3%
Cc1cccc(NC(=O)CN2C(=O)CNC2=O)c1 | -1.19%
O=C(Nc1ccccc1)Nc1ccccc1C(=O)NCc1ccco1 | -2.76%
CCCCOC(=O)CNc1nnc(SCC(=O)OCC)[nH]c1=O | 100% (active)
O=C(NCCSc1ncc(-c2ccccc2)[nH]1)c1ccco1 | 4.62%

Structure (SMILES) | inhibition
Cc1ccc(OCc2cc(C(=O)N(C)CCn3ccnc3C)no2)cc1C | -0.532%
O=C(c1ccco1)N1CCN=C1SCc1cccc(Cl)c1 | 96.8% (active)
CCN(CC(=O)Nc1ccc(OC)cc1)C(=O)c1ccc(=O)n(Cc2ccccc2)n1 | 0.415%
Cn1cc(CCC(=O)N2CCCC(C(=O)c3ccc(C(C)(C)C)cc3)C2)cn1 (stereo not drawn) | -21%
Cc1ccc(CSCC(=O)N(C)CC(=O)Nc2ccc(C)cc2)cc1 | -0.0315%
c1nnc2c3c4c(sc3ncn12)CCC4 | 45.2%
CC(=O)N1CCCc2cc(S(=O)(=O)CCC(=O)N3CCN(c4ccccc4)CC3)ccc21 | 61.3%
NS(=O)(=O)c1ccc(NC(=O)COC(=O)C2(c3ccc(F)cc3)CCCC2)cc1 | -14.8%
CCCCn1c(=S)[nH]c2cc(S(=O)(=O)N3CCCCC3)ccc21 | 9.62%
O=C(NC(CC(=O)N1CCN(c2ccccc2)CC1)c1ccccc1)c1ccccc1Cl (stereo not drawn) | 22.4%
CC1CCCN(C(=O)CN2C(=O)c3ccccc3S2(=O)=O)C1 (stereo not drawn) | -1.06%
CCOC(=O)[C@H]1[C@H]2COc3ccccc3[C@@H]2N2C(=O)CN(Cc3ccccc3)C(=O)[C@@]12C | -1.27%
CCOC(=O)c1sc(NC(=O)CSc2n[nH]c(CC)n2)nc1C | -1.87%
Cc1cc(C(=O)CSc2nc(N)cc(=O)[nH]2)c(C)n1CCc1ccc(Cl)cc1 | 3.32%
COc1ccc(Cl)cc1CSc1ncn[nH]1 | 3.36%
Cc1onc(-c2ccccc2)c1C(=O)NNC(=S)NC(=O)c1ccc(F)cc1 | 93.4% (active)
N#CCc1c(C#N)c(N)nc(N2CCCC2)c1C#N | 6.64%
Nc1cccc(CCc2nc3ccccc3[nH]2)c1 | 1.01%
CSc1ncccc1C(=O)Nc1nc2ccc(F)cc2s1 | -2.85%
CCOc1ccc(/C=C/C(=O)OCC(=O)c2ccccc2OC)cc1OC | 1.49%
Cn1c(CNC(=O)c2ccccc2F)nnc1SCc1ccc(F)cc1 | -2.09%
Cc1sc2ncnc(N3CCC(C(=O)Nc4ccc(F)cc4Cl)CC3)c2c1C | 1.27%
